According to the supplement of paper PMC9262897, “Low-cost anti-mycobacterial drug discovery using engineered E. coli” (Nature Communications, 2022):
Where a name gives a salt, the structure may show the parent alone. ± gives the standard deviation of the averaged measurements.

Experiments:
Experiment in all cases: growth (OD600 after 10 h); higher = more growth (less inhibition)
[1] = test system: E. coli TESEC Alr+ wild-type control; conditions: compound 0.1 mM; raw OD600 reference: median of DMSO wells 0.241, cell-free background 0.041
Description: (§1)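 TESEC Mtb Alr E. coli, or the Alr+ wild-type control, in 384-well plates with Prestwick library compounds at 0.1 mM and 1% DMSO, across arabinose induction levels of 1E3 to 1E7 nM. Growth is read as OD600 after 10 h at 37 °C in triplicate biological replicates.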

E. coli TESEC Mtb Alr [2] = conditions: compound 0.1 mM
Description: as §1

E. coli TESEC Mtb Asd = conditions: compound 0.1 mM
Description: (§2)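 TESEC E. coli strains in which the native enzyme is deleted and replaced by arabinose-inducible Mtb Asd, DapB, CysH or TrpD, each grown in its selective medium. Strains were screened against the Prestwick library at 0.1 mM and 1% DMSO in 384-well format at low and high arabinose induction. Growth is read as OD600 after 10 h in triplicate.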

E. coli TESEC Mtb DapB = conditions: compound 0.1 mM
Description: as §2

[3] = test system: E. coli TESEC Alr+ wild-type control; conditions: compound 0.1 mM; raw OD600 reference: median of DMSO wells 0.49, cell-free background 0.052
Description: (§3)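 TESEC Mtb Alr E. coli (ΔaraC ΔtolC ΔentC Δalr ΔdadX, arabinose-inducible Mtb Alr) or the Alr+ wild-type control strain, grown in defined M9-fructose medium without D-alanine in 96-well plates with Prestwick library compounds at 0.1 mM and 1% DMSO. Low Alr induction is 0.1 µM arabinose and high induction is 10 mM arabinose.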

E. coli TESEC Mtb Alr [4] = conditions: compound 0.1 mM; remark: listed apart in the source
Description: as §3

[5] = arabinose 1000 nM, raw OD600 reference: median of DMSO wells 0.294, cell-free background 0.041
[6] = arabinose 10000 nM, raw OD600 reference: median of DMSO wells 0.264, cell-free background 0.041
[7] = arabinose 100000 nM, raw OD600 reference: median of DMSO wells 0.201, cell-free background 0.041
[8] = arabinose 1000000 nM, raw OD600 reference: median of DMSO wells 0.193, cell-free background 0.041
[9] = arabinose 10000000 nM, raw OD600 reference: median of DMSO wells 0.146, cell-free background 0.041
[10] = arabinose induction (level): High, raw OD600 reference: median of DMSO wells 0.331, cell-free background 0.041
[11] = arabinose induction (level): Low, raw OD600 reference: median of DMSO wells 0.417, cell-free background 0.041
[12] = arabinose induction (level): High, raw OD600 reference: median of DMSO wells […], cell-free background 0.041
[13] = arabinose induction (level): Low, raw OD600 reference: median of DMSO wells 0.227, cell-free background 0.041
[14] = arabinose 100 nM, raw OD600 reference: median of DMSO wells 0.413, cell-free background 0.052
[15] = arabinose 10000000 nM, raw OD600 reference: median of DMSO wells […], cell-free background 0.052

Row | Structure (SMILES) | growth [1] | growth (E. coli TESEC Mtb Alr [2]; [5]) | growth (E. coli TESEC Mtb Alr [2]; [6]) | growth (E. coli TESEC Mtb Alr [2]; [7]) | growth (E. coli TESEC Mtb Alr [2]; [8]) | growth (E. coli TESEC Mtb Alr [2]; [9]) | growth (E. coli TESEC Mtb Asd; [10]) | growth (E. coli TESEC Mtb Asd; [11]) | growth (E. coli TESEC Mtb DapB; [12]) | growth (E. coli TESEC Mtb DapB; [13]) | growth [3] | growth (E. coli TESEC Mtb Alr [4]; [14]) | growth (E. coli TESEC Mtb Alr [4]; [15])
1 | O=C(O)c1cn(C2CC2)c2cc(N3CCNCC3)c(F)cc2c1=O [Ciprofloxacin hydrochloride monohydrate] | 0.0408 ± 0.00053 | 0.0398 ± 0.0012 | 0.0399 ± 0.0009 | 0.0402 ± 0.0002 | 0.0391 ± 0.00026 | 0.0402 ± 0.00036 | 0.0484 ± 0.0012 | 0.0498 ± 0.001 | 0.049 ± 0.00046 | 0.0712 ± 0.04 | 0.0505 ± 0.0005 | 0.0528 ± 0.00085 | 0.0527 ± 0.0033
2 | COc1ccc(C(=O)CC(=O)c2ccc(C(C)(C)C)cc2)cc1 [Avobenzone] | 0.116 ± 0.017 | 0.188 ± 0.026 | 0.197 ± 0.016 | 0.176 ± 0.02 | 0.107 ± 0.033 | 0.109 ± 0.0074 | 0.277 ± 0.068 | 0.27 ± 0.0061 | 0.202 ± 0.072 | 0.239 ± 0.055 | 0.533 ± 0.076 | 0.247 ± 0.058 | 0.267 ± 0.0055
3 | Cc1c(N)c(=O)n(-c2ccccc2)n1C [Ampyrone] | 0.25 ± 0.0062 | 0.289 ± 0.008 | 0.267 ± 0.019 | 0.217 ± 0.02 | 0.187 ± 0.0029 | 0.146 ± 0.007 | 0.368 ± 0.033 | 0.446 ± 0.01 | 0.175 ± 0.0078 | 0.209 ± 0.011 | 0.457 ± 0.017 | 0.414 ± 0.0049 | 0.3598 ± 0.0033
4 | CCN1CCCC(OC(=O)C(c2ccccc2)c2ccccc2)C1 (stereo unspecified) [Piperidolate hydrochloride] | 0.18 ± 0.0021 | 0.264 ± 0.0065 | 0.259 ± 0.012 | 0.161 ± 0.01 | 0.157 ± 0.0096 | 0.136 ± 0.0042 | 0.176 ± 0.025 | 0.428 ± 0.14 | 0.178 ± 0.018 | 0.182 ± 0.0083 | 0.555 ± 0.023 | 0.4174 ± 0.0019 | 0.329 ± 0.011
5 | O=C(O)c1cn(-c2ccc(F)cc2)c2cc(N3CCNCC3)c(F)cc2c1=O [Sarafloxacin] | 0.0422 ± 0.00026 | 0.0454 ± 0.0031 | 0.0399 ± 0.0003 | 0.04133 ± 0.00015 | 0.0405 ± 0.0013 | 0.0412 ± 0.0021 | 0.0475 ± 0.0021 | 0.047 ± 0.0013 | 0.0494 ± 0.00055 | 0.0482 ± 0.00017 | 0.0534 ± 0.00044 | 0.0545 ± 0.00093 | 0.0532 ± 0.0002
6 | Cc1cccc(C)c1NC(=O)C(C)N (stereo unspecified) [Tocainide hydrochloride] | 0.26 ± 0.0084 | 0.318 ± 0.0085 | 0.269 ± 0.0071 | 0.187 ± 0.014 | 0.1844 ± 0.0016 | 0.145 ± 0.0027 | 0.209 ± 0.016 | 0.433 ± 0.031 | 0.232 ± 0.038 | 0.244 ± 0.06 | 0.483 ± 0.061 | 0.4 ± 0.015 | 0.307 ± 0.023
7 | OC(Cn1cncn1)(Cn1cncn1)c1ccc(F)cc1F [Fluconazole] | 0.2384 ± 0.0019 | 0.29 ± 0.005 | 0.276 ± 0.0067 | 0.187 ± 0.029 | 0.211 ± 0.0083 | 0.14 ± 0.0056 | 0.267 ± 0.015 | 0.283 ± 0.037 | 0.195 ± 0.013 | 0.213 ± 0.032 | 0.505 ± 0.049 | 0.411 ± 0.012 | 0.357 ± 0.017
